PubChem BioAssay

Assay: Wnt pathway potentiators raising nuclear beta-catenin – imaging, WNT3A-conditioned medium, mouse C2C12, NPC library, primary screen (AID 1117326); further: reference of the scale not given here
Details: stimulation, at 2 µM, stronger effect = higher value

Row | SMILES | nuclear beta-catenin stimulation
1 | NC(=O)CC[C@@H]1NC(=O)[C@H](Cc2ccccc2)NC(=O)[C@H](Cc2ccc(O)cc2)NC(=O)CCSSC[C@@H](C(=O)N2CCC[C@H]2C(=O)N[C@@H](CCCN=C(N)N)C(=O)NCC(N)=O)NC(=O)[C@H](CC(N)=O)NC1=O | -1.2%
2 | NCCNc1ccc(NCCN)c2c1C(=O)c1ccncc1C2=O | 8.9%
3 | O=C(O)Cc1ccccc1Oc1ccc(Cl)cc1Cl | 0.7%
4 | Cc1ccc(C(C)C)c(O)c1 | 0.8%
5 | CCN1/C(=C/C=C/c2sc3ccccc3[n+]2CC)Sc2ccccc21 | 7.5%
6 | CCc1cc2cc(OC)c(OC)cc2c(Cc2ccccc2)n1 | 3.1%
7 | C=C(C)C(=O)OCC(O)CO (centres undefined) | 28.1%
8 | CCCCCCCCCCCC(=O)OCC(O)CO (centres undefined) | 2.9%
9 | CN1CCN(C(=O)C2CCCCC2)CC1 | -0.3%
10 | CC(=O)O[C@H]1C[C@@H]2CC[C@H]3[C@H]4C[C@H]([N+]5(C)CCCCC5)[C@@H](OC(C)=O)[C@@]4(C)CC[C@@H]3[C@@]2(C)C[C@H]1[N+]1(C)CCCCC1 | 0.2%
11 | NS(=O)(=O)c1ccc(N2CCCCS2(=O)=O)cc1 | -0.6%
12 | NC(=O)NS(=O)(=O)c1ccc(Cl)cc1 | 16.9%
13 | CCOC(=O)c1cccc(N)c1 | -1.1%
14 | CCCCCCCCCCCCCCCCCC(=O)[O][Al] | -0.8%
15 | C[C@H](CCC(=O)O)[C@H]1CC[C@H]2[C@@H]3CC[C@@H]4C[C@H](O)CC[C@]4(C)[C@@H]3C[C@H](O)[C@]12C | -1.1%
16 | O=C(CCOCCOCCOCCOCCC(=O)Nc1c(I)cc(I)c(C(=O)O)c1I)Nc1c(I)cc(I)c(C(=O)O)c1I | -1.6%
17 | CC(CC(C#N)(c1ccccc1)C(C)C)N(C)C (centres undefined) | 0.9%
18 | CNC(=O)c1cnn(-c2nc(N)c3ncn([C@@H]4O[C@H](CO)[C@@H](O)[C@H]4O)c3n2)c1 | 4.8%
19 | O=C(O)c1cc(=O)c2c3nc4ccccc4oc-3cc(=O)c2[nH]1 | -0.7%
20 | Cc1oc(=O)oc1COC(=O)[C@@H]1N2C(=O)[C@@H](NC(=O)[C@H](N)c3ccccc3)[C@H]2SC1(C)C | 1.3%

Row | SMILES | nuclear beta-catenin stimulation
21 | CCCCCCCCCCCCCC[N+](C)(C)C | 7.5%
22 | COc1cc2c(cc1OC)CN(C(=O)[C@H](C)N[C@@H](CCc1ccccc1)C(=O)O)[C@H](C(=O)O)C2 | -2.5%
23 | CCOC(=O)c1cccnc1 | 0.3%
24 | Cc1cc(CC(=O)O)c(C)n1-c1ccc(Cl)cc1 | -0.4%
25 | CCOC(=O)C(C#N)=C(c1ccccc1)c1ccccc1 | 1.8%
26 | CC1CCCCN1CCCOC(=O)c1ccc(OC2CCCCC2)cc1 (centres undefined) | 4.4%
27 | NC(=S)N/N=C/c1cccnc1 | 0.5%
28 | C[C@@H](N)C(=O)O | 0%
29 | C[N+]1(CC2COC(c3ccccc3)(c3ccccc3)O2)CCCCC1 (centres undefined) | -0.6%
30 | O=C(O)CNC(=O)c1ccccc1 | 1.4%
31 | CC(CSC(=O)c1ccccc1)C(=O)N1C[C@@H](Sc2ccccc2)C[C@H]1C(=O)O (some centres undefined) | -0.2%
32 | O=C(O)c1ccccc1S | -1.3%
33 | CC[N+](CC)(CC)CCOC(=O)C(C1CCCC1)C1CCCC1 | 2%
34 | O=C(O)[C@@H]1C(=CCO)O[C@@H]2CC(=O)N12 | 0.6%
35 | N[C@@H](Cc1cc(I)c(O)c(I)c1)C(=O)O | 3.2%
36 | Cc1cc(O)c(C)c(C)c1O | -0.4%
37 | CC(C)=CCC/C(C)=C/CC/C(C)=C/CCC(=O)OC/C=C(\C)CCC=C(C)C | 0.6%
38 | O=C(/C=C/c1ccc(O)c(O)c1)O[C@@H]1C[C@@](OC(=O)/C=C/c2ccc(O)c(O)c2)(C(=O)O)C[C@@H](O)[C@@H]1O | 0.9%
39 | CCO[C@@H]1O[C@H](C(COCc2ccccc2)OCc2ccccc2)[C@H](OCc2ccccc2)[C@H]1O (some centres undefined) | -1.2%
